# ChEMBL document CHEMBL2218924, “A broad activity screen in support of a chemogenomic map for kinase signalling research and drug discovery” (Biochem J, 2013)
# Target: Casein kinase I isoform delta (Homo sapiens) (UniProt P48730)
# Conditions: at 10 µM
# Chain of Casein kinase I isoform delta (Homo sapiens) (P48730 whole entry, looked up, canonical isoform): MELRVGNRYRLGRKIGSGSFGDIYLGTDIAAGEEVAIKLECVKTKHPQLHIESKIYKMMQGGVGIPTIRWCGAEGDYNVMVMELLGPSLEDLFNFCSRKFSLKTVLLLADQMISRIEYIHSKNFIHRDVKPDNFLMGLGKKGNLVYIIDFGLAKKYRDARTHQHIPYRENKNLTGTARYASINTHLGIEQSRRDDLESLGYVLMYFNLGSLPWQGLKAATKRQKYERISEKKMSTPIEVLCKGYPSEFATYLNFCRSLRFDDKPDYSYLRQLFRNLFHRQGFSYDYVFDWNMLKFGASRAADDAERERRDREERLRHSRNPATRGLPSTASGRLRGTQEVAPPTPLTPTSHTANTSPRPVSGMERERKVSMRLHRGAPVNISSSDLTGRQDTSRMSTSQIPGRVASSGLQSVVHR
row,Structure (SMILES),residual activity [%]
1,Nc1n[nH]c2nnc(-c3c(-c4ccccc4)nn4ccccc34)cc12,17
2,Cc1nc2cc3nc(-c4cccs4)cnc3cc2n1C,67
3,N#Cc1cnc2cnc(NCc3cccnc3)cc2c1Nc1ccc(F)c(Cl)c1,62
4,Nc1nc(Nc2ccc(S(N)(=O)=O)cc2)nn1C(=S)Nc1c(F)cccc1F,16
5,Oc1ccc(-c2nc(-c3ccc(F)cc3)c(-c3ccncc3)[nH]2)cc1,-1
6,Cn1nc2c3c(cccc31)C(=O)c1ccccc1-2,1
7,COc1cccc(-c2cc(=O)c3ccccc3o2)c1N,87
8,CC[n+]1c(/C=C/N(C)c2ccccc2)n(-c2ccccc2)c2ccc(-c3nc4ccccc4s3)cc21,93
9,O=[N+]([O-])c1ccc(-c2nc(-c3ccc(F)cc3)c(-c3ccncc3)[nH]2)cc1,4
10,COc1cc2ncc(-c3ccccc3)nc2cc1OC,39
11,CCC(=O)Nc1ccc2ncnc(Nc3cccc(Br)c3)c2c1,100
12,CCOc1cc2ncnc(Nc3cccc(Br)c3)c2cc1OCC,51
13,c1ccc(-c2n[nH]c3c2oc2ccccc23)cc1,33
14,Nc1ccc2ncnc(NCCc3ccc(Oc4ccccc4)cc3)c2c1,53
15,CN(C)c1ccc(/C=C2\C(=O)Nc3ccccc32)cc1,21
16,O=Nc1c(-c2c(O)[nH]c3ccccc23)[nH]c2ccccc12,4
17,O=C(Nc1cccc(Nc2nccc(Nc3cccc(C(F)(F)F)c3)n2)c1)C1CC1,78

row,Structure (SMILES),residual activity [%]
1,CO[C@H]1C[C@@H]2CC[C@@H](C)[C@@](O)(O2)C(=O)C(=O)N2CCCC[C@H]2C(=O)O[C@H]([C@H](C)C[C@@H]2CC[C@@H](O)[C@H](OC)C2)CC(=O)[C@H](C)/C=C(\C)[C@@H](O)[C@@H](OC)C(=O)[C@H](C)C[C@H](C)/C=C/C=C/C=C/1C,109
2,CCN(CC)C(=O)c1ccc(Nc2nc(OCC3CCCCC3)c3nc[nH]c3n2)cc1,34
3,Oc1c2ccccc2c2c3c(cccc13)N=N2,1
4,N#CC(C#N)=C(N)/C(C#N)=C/c1ccc(O)cc1,54
5,O=C1NC(=O)/C(=C\c2ccc3nccnc3c2)S1,46
6,Cc1cc(Nc2nc(-c3ccccc3)nc3ccccc23)n[nH]1,51
7,COc1ccc(OC)c2c(=S)c3ccccc3[nH]c12,74
8,O=c1c2ccccc2[nH]c(=S)n1CCN1CCC(=C(c2ccc(F)cc2)c2ccc(F)cc2)CC1,63
9,Cn1cc(/C=C2\C(=O)Nc3ccc(S(N)(=O)=O)cc32)c2ccccc21,59
10,CC(C)n1cnc2/c(=N/c3cccc(Cl)c3)nc(NCCO)[nH]c21,7
11,COc1cc2ncnc(N3CCN(C(=O)Nc4ccc(Oc5ccccc5)cc4)CC3)c2cc1OC,89
12,O=c1cc(-c2cccc3c2Sc2ccccc2S3)oc(N2CCOCC2)c1,44
13,CN(C)CCCn1cc(C2=C(c3c[nH]c4ccccc34)C(=O)NC2=O)c2ccccc21,79
14,Cc1cccc(-c2[nH]c(C(C)(C)C)nc2-c2ccc3c(c2)OCO3)n1,33
15,COc1cc2ncnc(Nc3ccc(Oc4ccccc4)cc3)c2cc1OC,101
16,Cc1cc2ncc(-c3ccccc3)nc2cc1C,55
17,NC(=O)c1ccc2[nH]c(-c3ccc(Oc4ccc(Cl)cc4)cc3)nc2c1,83
